Experimental data reported in PubChem BioAssay (NCATS).
Results filed as inconclusive are left out. Where a call stands in place of a potency, no number is given. Calls of active or inactive are those of the source. Calls come from the whole dose curve; as a rule, active = well fitted inhibition curve with a large enough effect; inconclusive = small, poorly fitted or top-dose-only effect; inactive = flat fitted curve, though single readings scatter.

How the values were obtained:
[1] = target: Ubiquitin carboxyl-terminal hydrolase 1 (Homo sapiens) (UniProt O94782); assay: Inhibitors of USP1/UAF1: Pilot qHTS (AID 504865); note: nearly all actives have a fitted effect of over 35% in size
Method in brief: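 Deubiquitinase activity followed as kinetic rhodamine fluorescence release from 150 nM Ub-Rho. 1 nM USP1/UAF1 with compound, after 15 min room-temperature preincubation, in HEPES pH 7.8 buffer containing TCEP, EDTA, BSA and Tween-20.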

3D7 = assay: qHTS profiling for inhibitors of Plasmodium falciparum proliferation (AID 504749); note: nearly all actives have a fitted effect of over 60% in size; settings: P. falciparum in erythrocytes, SYBR Green DNA, 72 h; series mostly up to 28.7 µM
Method in brief: (§1)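 P. falciparum-infected erythrocytes (0.3% parasitemia, 2.5% hematocrit) incubated with compound 72 h at 37 C, 5% CO2. Parasite DNA detected by SYBR Green after lysis, overnight at room temperature; normalised to 0.29 uM artemisinin and DMSO.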

ATS95 = assay: as above; settings: P. falciparum in erythrocytes, SYBR Green DNA, 72 h; series mostly up to 28.7 µM
Method in brief: as §1

C2A = assay: as above; settings: P. falciparum in erythrocytes, SYBR Green DNA, 72 h; series mostly up to 28.7 µM
Method in brief: as §1

CP191 = assay: as above; settings: P. falciparum in erythrocytes, SYBR Green DNA, 72 h; series mostly up to 28.7 µM
Method in brief: as §1

CP217 = assay: as above; settings: P. falciparum in erythrocytes, SYBR Green DNA, 72 h; series mostly up to 28.7 µM
Method in brief: as §1

CP247 = assay: as above; settings: P. falciparum in erythrocytes, SYBR Green DNA, 72 h; series mostly up to 28.7 µM
Method in brief: as §1

CP250 = assay: as above; settings: P. falciparum in erythrocytes, SYBR Green DNA, 72 h; series mostly up to 28.7 µM
Method in brief: as §1

CP291 = assay: as above; settings: P. falciparum in erythrocytes, SYBR Green DNA, 72 h; series mostly up to 28.7 µM
Method in brief: as §1

DIV14 = assay: as above; settings: P. falciparum in erythrocytes, SYBR Green DNA, 72 h; series mostly up to 28.7 µM
Method in brief: as §1

DIV17 = assay: as above; settings: P. falciparum in erythrocytes, SYBR Green DNA, 72 h; series mostly up to 28.7 µM
Method in brief: as §1

DIV30 = assay: as above; settings: P. falciparum in erythrocytes, SYBR Green DNA, 72 h; series mostly up to 28.7 µM
Method in brief: as §1

P94_40 = assay: as above; settings: P. falciparum in erythrocytes, SYBR Green DNA, 72 h; series mostly up to 28.7 µM
Method in brief: as §1

PAD = assay: as above; settings: P. falciparum in erythrocytes, SYBR Green DNA, 72 h; series mostly up to 28.7 µM
Method in brief: as §1

SC27B = assay: as above; settings: P. falciparum in erythrocytes, SYBR Green DNA, 72 h; series mostly up to 28.7 µM
Method in brief: as §1

TAB113 = assay: as above; settings: P. falciparum in erythrocytes, SYBR Green DNA, 72 h; series mostly up to 28.7 µM
Method in brief: as §1

TAB165 = assay: as above; settings: P. falciparum in erythrocytes, SYBR Green DNA, 72 h; series mostly up to 28.7 µM
Method in brief: as §1

CP260 = assay: as above; settings: P. falciparum in erythrocytes, SYBR Green DNA, 72 h; series mostly up to 28.7 µM
Method in brief: as §1

7G8 = assay: as above; settings: P. falciparum in erythrocytes, SYBR Green DNA, 72 h; series mostly up to 28.7 µM
Method in brief: as §1

CP335 = assay: as above; settings: P. falciparum in erythrocytes, SYBR Green DNA, 72 h; series mostly up to 28.7 µM
Method in brief: as §1
Potency is the fitted concentration of half-maximal effect.

Chain of Ubiquitin carboxyl-terminal hydrolase 1 (Homo sapiens) (O94782 whole entry, looked up): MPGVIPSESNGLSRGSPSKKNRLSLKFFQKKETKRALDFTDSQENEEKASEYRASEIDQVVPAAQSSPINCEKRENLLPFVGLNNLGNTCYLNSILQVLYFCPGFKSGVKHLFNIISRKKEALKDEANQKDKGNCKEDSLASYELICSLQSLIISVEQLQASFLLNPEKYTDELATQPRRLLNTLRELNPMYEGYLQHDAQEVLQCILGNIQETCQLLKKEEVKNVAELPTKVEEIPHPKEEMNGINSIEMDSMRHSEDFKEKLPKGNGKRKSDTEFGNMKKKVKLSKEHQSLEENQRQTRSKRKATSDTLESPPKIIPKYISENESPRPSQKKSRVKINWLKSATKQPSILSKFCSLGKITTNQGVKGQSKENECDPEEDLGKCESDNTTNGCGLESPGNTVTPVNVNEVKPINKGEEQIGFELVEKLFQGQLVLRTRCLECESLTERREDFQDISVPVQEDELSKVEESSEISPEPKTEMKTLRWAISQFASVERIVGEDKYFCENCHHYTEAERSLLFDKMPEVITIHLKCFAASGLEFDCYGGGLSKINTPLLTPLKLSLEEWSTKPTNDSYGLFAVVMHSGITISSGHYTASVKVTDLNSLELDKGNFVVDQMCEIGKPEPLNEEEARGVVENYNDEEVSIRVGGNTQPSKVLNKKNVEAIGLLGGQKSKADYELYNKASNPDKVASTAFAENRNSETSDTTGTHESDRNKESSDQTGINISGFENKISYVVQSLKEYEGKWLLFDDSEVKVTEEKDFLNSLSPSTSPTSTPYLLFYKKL

SMILES	Potency [1]	Potency (3D7)	Potency (ATS95)	Potency (C2A)	Potency (CP191)	Potency (CP217)	Potency (CP247)	Potency (CP250)	Potency (CP291)	Potency (DIV14)	Potency (DIV17)	Potency (DIV30)	Potency (P94_40)	Potency (PAD)	Potency (SC27B)	Potency (TAB113)	Potency (TAB165)	Potency (CP260)	Potency (7G8)	Potency (CP335)
CC1CN(c2c(F)c(N)c3c(=O)c(C(=O)O)cn(C4CC4)c3c2F)CC(C)N1 (stereo unspecified)	inactive	inactive	inactive	inactive	inactive	inactive	inactive	inactive	inactive	inactive	inactive	inactive	inactive	inactive	inactive	inactive	inactive			
CCCCC(=O)OC1CCC2C3CCc4cc(O)ccc4C3CC[C@]12C (stereo partly specified)		inactive		inactive		inactive		inactive	inactive			inactive						inactive		
OCC(O)C(O)C(O)C(O)CO (stereo unspecified)	inactive	inactive	inactive	inactive	inactive	inactive	inactive	inactive	inactive	inactive	inactive	inactive	inactive	inactive	inactive	inactive	inactive	inactive	inactive	inactive
C[C@]12CC[C@@H]3c4ccc(O)cc4CC[C@H]3[C@@H]1CCC2OC(=O)CCC1CCCC1 (stereo partly specified)			inactive	inactive	inactive	inactive	inactive	inactive	inactive	inactive	inactive	inactive	inactive		inactive	inactive	inactive	inactive	10 µM (active)	
NC(C(=O)O)C(O)c1ccc(O)c(O)c1 (stereo unspecified)	22.4 µM (active)	8.91 µM (active)																		
CCOc1ccccc1O[C@@H](c1ccccc1)[C@@H]1CNCCO1	inactive							inactive	inactive	1.69 µM (active)	1.9 µM (active)	6.75 µM (active)					10 µM (active)		5.01 µM (active)	
C=C1CC2C3C=C(C)C4=CC(=O)CCC4(C)C3CCC2(C)[C@@]1(OC(C)=O)C(C)=O (stereo partly specified)				inactive			inactive	inactive							inactive				12.6 µM (active)	
CC1=C(C/C=C(\C)CCCC(C)CCCC(C)CCCC(C)C)C(=O)c2ccccc2C1=O (stereo unspecified)		8.91 µM (active)		inactive		inactive	inactive	inactive			inactive	inactive	4.47 µM (active)	7.94 µM (active)		8.91 µM (active)			8.91 µM (active)	12 µM (active)
Oc1cc2cc(CCN3CCN(c4nsc5ccccc45)CC3)c(Cl)cc2[nH]1			inactive	inactive		inactive	10 µM (active)			6.75 µM (active)			inactive		inactive	inactive			6.31 µM (active)	
C/C=C1/NN(CCCN2CCN(c3cccc(Cl)c3)CC2)C(=O)N1CCOc1ccccc1		inactive	inactive	inactive		inactive	inactive	inactive					inactive	inactive	inactive	inactive		inactive		
C#C[C@@]1(O)CC[C@@H]2[C@H]3CCC4=C/C(=N\O)CC[C@H]4[C@@H]3CC[C@]21CC	inactive	inactive	inactive	inactive	inactive	inactive	inactive	inactive	inactive	inactive	inactive	inactive	inactive	inactive	inactive	inactive	inactive	inactive		inactive
Cc1cnc(NC(=O)C2C(=O)c3ccccc3S(=O)(=O)N2C)s1 (stereo unspecified)		inactive	inactive	inactive	inactive	inactive	inactive	inactive	inactive	inactive	inactive	inactive	inactive	inactive	inactive	inactive		inactive		inactive
Cc1c(C)c2c(c(C)c1O)CCC(C)(CCCC(C)CCCC(C)CCCC(C)C)O2 (stereo unspecified)		inactive	inactive	inactive	inactive	inactive	inactive	inactive	inactive	inactive	inactive	inactive	inactive	inactive	inactive	inactive	inactive	inactive		inactive
O=C1Oc2ccccc2C(=O)C1C(CC(O)c1ccc(-c2ccc(Br)cc2)cc1)c1ccccc1 (stereo unspecified)	50.1 µM (active)	inactive	inactive		inactive	inactive			inactive			inactive	inactive		inactive	inactive	inactive	inactive	12.6 µM (active)	
Nc1nc(Cl)nc2c1ncn2[C@@H]1O[C@H](CO)[C@H](O)C1F (stereo partly specified)	inactive	inactive	inactive	inactive	inactive	inactive	inactive	inactive		inactive	inactive	inactive	inactive	inactive	inactive	inactive	inactive	inactive		inactive
CC1(C)SC2[C@@H](N=CN3CCCCCC3)C(=O)N2[C@H]1C(=O)O (stereo partly specified)	inactive	inactive	inactive	inactive	inactive	inactive	inactive	inactive	inactive		inactive	inactive			inactive			inactive		inactive
